“And” between values parts separate entries of the source, which are not always exact repeats. Equal entries are not always repeated. A number with no mark means an inactive call. Inconclusive results are not listed. The source made the active and inactive calls. Unless noted, the call rests on the fitted dose curve; in most records, active means well fitted curve in the direction sought with a large enough effect; inconclusive means small, poorly fitted or top-dose-only effect, or another doubt; inactive means no such curve, though single readings can be large; an effect the other way counts as inactive or inconclusive.

A short description of assay [1]: qHTS assay for small molecule agonists of the antioxidant response element (ARE) signaling pathway (AID 651741; active means well fitted activation curve with a large enough effect in the signal ratio; the % refers to the signal ratio; further: potency means the concentration at half of the fitted maximal effect; on activation: % of control where 0% means no effect). The method, boiled down:
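HepG2 ARE-bla cells plated at 2,000 cells/well and incubated 5 h at 37 C/5% CO2 received 23 nL compound in DMSO. After 16 h at 37 C, LiveBLAzer B/G FRET substrate was applied for 2 h at room temperature and fluorescence read.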
On the technique in general: In qHTS, concentration-response curves come from the screen itself.

A short description of assay [2]: qHTS assay for small molecule activators of the p53 signaling pathway (AID 651743; active means well fitted activation curve with a large enough effect in the signal ratio, not every such curve was filed as active; the % refers to the signal ratio; further: potency means the concentration at half of the fitted maximal effect; on activation: series mostly up to about 92 µM; % of control where 0% means no effect). The following applies: HCT-116 p53RE-bla, beta-lactamase FRET ratio, 16 h; activation: hits give high values. The method, boiled down:
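HCT-116 p53RE-bla, 4,000 cells/well; 5 h settle; cpd/DMSO 16 h, 37 C; LiveBLAzer B/G 2 h RT; fluorescence intensity.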

Assay [3] is described as follows: qHTS assay for small molecule disruptors of the mitochondrial membrane potential - 5 hr assay (AID 651755; calls by dose curve; further: nearly all actives have a fitted effect of over 40% in size; further: potency means the concentration at half of the fitted maximal effect). The method, boiled down:
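HepG2 cells (2,000/well), attached overnight, exposed to compound 5 hr at 37C, then Mito-MPS dye 30 min. Fluorescence read for monomers (490/535 nm) and aggregates (540/590 nm).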

Assay [4] in a line: qHTS assay for environmental chemicals that activate the Aryl hydrocarbon Receptor (AhR) signaling pathway (AID 651777). Further: % of control where 0% means no effect; nearly all actives have a fitted effect of over 15% in size. The conditions noted are these: 1A2-DRE human hepatoma cells, luciferase, 24 h; activation: hits give high values. The method, boiled down: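 Stable CYP1A2 promoter/DRE-luciferase human hepatoma line treated 24 hr; One-Glo luminescence, 30 min RT.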
The target of assay [5] is Nuclear receptor ROR-gamma (Homo sapiens) (UniProt P51449). Nature of the assay: qHTS assay for small molecule antagonists of the retinoid-related orphan receptor gamma (ROR-gamma) signaling pathway (AID 651802). Further: nearly all actives have a fitted effect of over 60% in size. Further: potency means the concentration at half of the fitted maximal effect. The method, boiled down: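 CHO cells carrying TET-inducible ROR-gamma and an ROR response element–luciferase reporter were exposed to compound, then induced with doxycycline. After 16hr at 37C, luminescence was read; lower signal indicates antagonism.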
Nuclear receptor ROR-gamma (Homo sapiens), sequence (P51449 whole entry, looked up): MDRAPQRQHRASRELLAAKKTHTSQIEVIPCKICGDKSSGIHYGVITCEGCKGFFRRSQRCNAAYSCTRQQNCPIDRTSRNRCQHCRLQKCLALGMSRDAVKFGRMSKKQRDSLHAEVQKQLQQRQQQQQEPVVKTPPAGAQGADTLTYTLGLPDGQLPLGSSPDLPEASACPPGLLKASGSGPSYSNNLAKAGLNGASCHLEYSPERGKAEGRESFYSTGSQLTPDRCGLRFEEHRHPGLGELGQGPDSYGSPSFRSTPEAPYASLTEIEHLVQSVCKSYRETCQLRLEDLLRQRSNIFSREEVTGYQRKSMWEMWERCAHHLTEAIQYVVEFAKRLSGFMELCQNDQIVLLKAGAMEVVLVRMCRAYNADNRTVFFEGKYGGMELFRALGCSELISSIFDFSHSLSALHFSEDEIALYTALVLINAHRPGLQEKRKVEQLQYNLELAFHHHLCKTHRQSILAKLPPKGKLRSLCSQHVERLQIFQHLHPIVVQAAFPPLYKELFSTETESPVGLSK

Assay [6] can be described thus: qHTS assay for small molecule agonists of the antioxidant response element (ARE) signaling pathway measured by Nrf2-dependant transcriptional activity (AID 720636; active means well fitted curve in the direction sought with a large enough effect in the repeat runs; an effect the other way counts as inactive or inconclusive; further: potency means the concentration at half of the fitted maximal effect;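 on activation: HepG2 cells with an ARE-driven luciferase reporter; % of control where 0% means no effect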). The method, boiled down:
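Reporter gene assay, HepG2 ARE-luc: 16 hr compound, 37 C, 5% CO2; read-out luciferase luminescence.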

The nature of assay [7]: qHTS assay for small molecule antagonists of the retinoid-related orphan receptor gamma (ROR-gamma) signaling pathway - cell viability counter screen (AID 720652; active means well fitted curve in the direction sought with a large enough effect in the repeat runs; an effect the other way counts as inactive or inconclusive;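 further: compound exposure lasted 16 hr before ATP read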; further: potency means the concentration at half of the fitted maximal effect). The method, boiled down: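 Counter screen in CHO cells carrying TET-inducible ROR-gamma and an ROR response element-luciferase reporter; cells plated 5 hr, compound pinned, doxycycline added, then 16 hr at 37 C. Viability read as intracellular ATP by CellTiter-Glo luminescence.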

Assay [8] is described as follows: qHTS assay for small molecule disruptors of the mitochondrial membrane potential - 1 hr assay (AID 651754; calls by dose curve; further: nearly all actives have a fitted effect of over 35% in size; further: potency means the concentration at half of the fitted maximal effect). The method, boiled down: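 HepG2 cells, attached overnight at 37C, were exposed to compound or DMSO vehicle for 1 hr at 37C, 5% CO2, then stained with Mito-MPS dye for 30 min. Red aggregate versus green monomer fluorescence reports membrane potential.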
Assay [9] deals with Tumor necrosis factor (Homo sapiens) (UniProt P01375). Nature of the assay: qHTS assay to identify small molecules that stimulate Tumor Necrosis Factor-alpha (TNF-alpha) secretion (AID 651757; active means well fitted curve in the direction sought with a large enough effect in the signal ratio; the % refers to the signal ratio; further: 0% is about no effect). The method, boiled down: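 THP-1 cells were exposed to compounds for 17 hrs at 37 C, after which secreted TNF-alpha was measured by homogeneous HTRF (TR-FRET) using cryptate- and XL665-labeled anti-TNF-alpha antibodies, read after 3 hr at room temperature.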
Tumor necrosis factor (Homo sapiens), sequence (P01375 whole entry, looked up): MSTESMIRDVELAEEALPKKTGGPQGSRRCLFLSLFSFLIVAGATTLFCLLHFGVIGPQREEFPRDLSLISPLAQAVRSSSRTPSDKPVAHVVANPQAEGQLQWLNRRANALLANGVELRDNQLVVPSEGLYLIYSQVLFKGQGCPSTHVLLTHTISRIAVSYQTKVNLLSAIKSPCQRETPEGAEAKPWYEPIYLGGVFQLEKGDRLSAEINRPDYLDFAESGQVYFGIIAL

A short description of assay [10]: qHTS assay to identify small molecules that stimulate interleukin-8 (IL-8) secretion (AID 651758; active means well fitted activation curve with a large enough effect in the signal ratio; the % refers to the signal ratio; further: 0% is about no effect). The method, boiled down: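 THP-1 cells (2000/well) exposed to compound 16 h at 37 C; secreted IL-8 then detected by HTRF with cryptate- and XL665-labelled anti-IL-8 antibody pair after 1-3 h at room temperature.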
In assay [11] the target is Peroxisome proliferator-activated receptor alpha (Homo sapiens) (UniProt Q07869). In words: qHTS assay for small molecule agonists of the peroxisome proliferator-activated receptor alpha (PPARalpha) signaling pathway (AID 651778). Further: % of control where 0% means no effect. The conditions noted are these: PathHunter PPARalpha complementation, chemiluminescence, 6 h; hits give high values. The method, boiled down:
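Enzyme-fragment complementation assay in which ligand-bound PPARalpha translocates and forms an active enzyme that generates chemiluminescence. Cells were plated overnight, exposed to compound for 6 hr at 37 C, and then given detection reagent for 60 min at room temperature.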

A short description of assay [12]: qHTS assay for small molecule activators of the nuclear factor-kappa B (NF-kB) signaling pathway (AID 651749; active means well fitted activation curve with a large enough effect in the signal ratio; the % refers to the signal ratio; further: series mostly up to about 77 µM; % of control where 0% means no effect). The conditions noted are these: NF-kB-bla ME-180 cells, beta-lactamase FRET ratio, 16 h; hits give high values. The method, boiled down: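 Incubation lasted 16 hr at 37C in 5% CO2 after 23 nL compound addition to ME-180 NF-kB-bla cells. Activation appears as beta-lactamase-mediated FRET loss.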

A short description of assay [13]: qHTS for compounds that reverse cellular toxicity of Amyloid beta (A-beta) peptide in yeast: LOPAC Validation Assay (AID 720559).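 Further: plate controls were DMSO for no effect and equimolar ferric chloride plus clioquinol rescue for full effect.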 The method, boiled down: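 Activity is expressed relative to DMSO and an equimolar ferric chloride/clioquinol mix. Compounds were pinned into medium with A-beta-expressing yeast, grown 48 hr at 30 C, then read by absorbance at 600 nm.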

Assay [14] in a line: qHTS for Activators of Parkin Expression: LOPAC Validation Assay (NLuc Reporter) (AID 720572;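 further: 0% = DMSO and 100% = positive control compound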). The method, boiled down: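 Neuronal cells with a Parkin promoter-driven FLuc/NLuc coincidence reporter were treated 24 h at 37 C in 7-point dose response (LOPAC). NLuc luminescence read after FLuc; signals normalized to DMSO and positive control (100%).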
Assay [15] can be described thus: qHTS for Activators of Parkin Expression: LOPAC Validation Assay (FLuc Reporter) (AID 720573;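 further: 0% = DMSO and 100% = positive control compounds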). The method, boiled down:
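A neuronal cell line harbouring FLuc and NLuc reporters behind the Parkin promoter was exposed to compounds for 24 h. Firefly luciferase signal, measured after 10 min with detection reagent, was scaled to DMSO and positive-control wells.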

The target of assay [16] is T1, Hexokinase-4 (Homo sapiens) + Glucokinase regulatory protein (Homo sapiens) (UniProt P35557+Q14397). Nature of the assay: qHTS assay for inhibitors of recombinant human GCK-GKRP interaction: Diaphorase-coupled assay (AID 743205). The method, boiled down: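 Inhibitors of the GCK–GKRP complex relieve GKRP suppression of GCK, detected through a G6PDH–diaphorase cascade reducing resazurin. Human GST-GCK and FLAG-GKRP are used at 10 nM with 5 mM glucose and 0.4 mM ATP.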
T1 sequence (P35557 whole entry, looked up): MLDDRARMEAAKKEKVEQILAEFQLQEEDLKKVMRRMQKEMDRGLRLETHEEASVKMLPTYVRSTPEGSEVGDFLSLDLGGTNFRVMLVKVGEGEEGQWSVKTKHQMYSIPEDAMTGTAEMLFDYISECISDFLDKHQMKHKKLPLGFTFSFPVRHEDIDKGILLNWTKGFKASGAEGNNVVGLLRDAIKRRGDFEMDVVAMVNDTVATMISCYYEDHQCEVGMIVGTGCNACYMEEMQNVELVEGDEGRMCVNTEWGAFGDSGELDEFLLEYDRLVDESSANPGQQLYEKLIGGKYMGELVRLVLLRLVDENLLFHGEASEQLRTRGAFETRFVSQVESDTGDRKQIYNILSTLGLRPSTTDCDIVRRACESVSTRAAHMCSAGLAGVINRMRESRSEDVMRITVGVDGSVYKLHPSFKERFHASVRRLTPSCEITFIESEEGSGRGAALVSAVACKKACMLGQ
T1 sequence (Q14397 whole entry, looked up): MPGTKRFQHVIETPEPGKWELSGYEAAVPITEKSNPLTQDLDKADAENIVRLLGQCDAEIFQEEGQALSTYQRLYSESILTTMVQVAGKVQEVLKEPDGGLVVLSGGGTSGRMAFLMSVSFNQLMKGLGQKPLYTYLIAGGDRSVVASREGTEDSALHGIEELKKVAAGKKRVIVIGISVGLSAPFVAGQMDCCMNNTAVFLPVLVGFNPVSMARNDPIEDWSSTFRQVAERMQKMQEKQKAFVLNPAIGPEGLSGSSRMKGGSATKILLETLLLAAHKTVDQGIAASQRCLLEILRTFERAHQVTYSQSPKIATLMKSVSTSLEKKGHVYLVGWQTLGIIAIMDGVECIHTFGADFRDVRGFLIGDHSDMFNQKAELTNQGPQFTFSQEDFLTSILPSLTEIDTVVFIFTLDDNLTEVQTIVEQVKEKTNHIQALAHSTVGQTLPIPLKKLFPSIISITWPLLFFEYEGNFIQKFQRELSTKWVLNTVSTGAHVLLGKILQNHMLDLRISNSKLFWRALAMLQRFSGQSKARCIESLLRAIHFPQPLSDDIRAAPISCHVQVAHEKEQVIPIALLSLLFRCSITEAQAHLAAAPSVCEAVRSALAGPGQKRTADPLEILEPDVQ

Assay [17] deals with T1, Hexokinase-4 (Homo sapiens) + Glucokinase regulatory protein (Homo sapiens). In words: qHTS assay for inhibitors of recombinant human GCK-GKRP interaction: ADP-Glo assay (AID 743206).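 Further: plate controls were DMSO plus enzyme for no effect and no enzyme for full effect.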 The method, boiled down:
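GST-GCK and FLAG-GKRP (15 nM each in the dispensed mix, with 2 uM S6P) react with 0.4 mM ATP and 5 mM glucose (final) in Hepes pH 7.6 for 60 min at room temperature. ADP is measured by ADP-Glo luminescence.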

Assay [18] shares this target. Nature of the assay: qHTS assay for inhibitors of recombinant human GCK-GKRP interaction: HTRF assay (AID 743207).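 Further: 0% = DMSO with GCK present and -100% = DMSO wells lacking GCK.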 The method, boiled down: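 Steps: dispense GCK–GKRP complex (5 nM each, GST- and FLAG-tagged) with 2 uM S6P; pin in compounds; add XL665/Eu-cryptate-labelled antibodies; incubate 60 min at room temperature; read time-resolved FRET at 665 and 615 nm.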

Assay [19] in a line: qHTS assay for small molecule agonists of the antioxidant response element (ARE) signaling pathway measured by Nrf2-dependant transcriptional activity - cell viability counter screen (AID 720653; active means well fitted curve in the direction sought with a large enough effect in the repeat runs; an effect the other way counts as inactive or inconclusive; further: on the % scale 0 is the no-effect control and ±100 the full control effect). The conditions noted are these: ARE-bla HepG2 viability, CellTiter-Glo ATP luminescence, 16 h; max response: hits give low values. The method, boiled down: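 ARE-bla HepG2 cells treated with compounds for 16 h at 37C; this counter screen measures viability as intracellular ATP by CellTiter-Glo luminescence after 30 min at room temperature.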

Peroxisome proliferator-activated receptor alpha (Homo sapiens), sequence (Q07869 whole entry, looked up, the tested form may be a part): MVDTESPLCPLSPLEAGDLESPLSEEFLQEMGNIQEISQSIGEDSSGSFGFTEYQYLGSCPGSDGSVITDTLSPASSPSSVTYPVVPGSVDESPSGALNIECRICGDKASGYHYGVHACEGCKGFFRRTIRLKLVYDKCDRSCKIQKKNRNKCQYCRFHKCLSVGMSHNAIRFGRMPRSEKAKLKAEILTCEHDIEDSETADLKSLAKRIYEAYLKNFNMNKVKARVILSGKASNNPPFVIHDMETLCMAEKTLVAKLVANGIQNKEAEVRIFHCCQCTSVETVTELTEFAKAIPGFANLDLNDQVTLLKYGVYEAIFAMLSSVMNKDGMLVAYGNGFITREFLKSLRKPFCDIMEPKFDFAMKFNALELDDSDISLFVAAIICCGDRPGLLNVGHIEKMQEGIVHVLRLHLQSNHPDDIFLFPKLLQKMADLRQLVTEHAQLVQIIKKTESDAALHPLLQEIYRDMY

As to `[Cl-].[Cl-].[Hg+2]`, the Potency in assay [1] was 29.8 µM (active); in assay [5], 1.06 µM (active); in assay [6], 21.1 µM (active); in [7], 1.68 µM (active). Also, the activation is 5.15% in assay [2] and 1.68% in assay [4]. Besides, the Potency result in assay [3] is “inactive”.

For the molecule `O=C(O)C(Cl)(Cl)Cl`, the Potency result in assay [1], in assay [8], in assay [3], in assay [10], in assay [5] and in assay [6] was “inactive” in each case. Besides, the Potency result in [7] is “inactive”. Moreover, the activation in assay [2] was 0.586% and -1.1%. The call in assay [9] was inactive. The max response in assay [11] is 3.26% and -0.682%.

In the case of `[O]=[Cr](=[O])([OH])[O][Cr](=[O])(=[O])[OH]`, the Potency in [1] was 7.5 µM (active); in assay [2], 22.4 µM (active) and 15.8 µM (active) and 7.94 µM (active); in assay [5], 33.5 µM (active) and 16.8 µM (active); in assay [7] it was 11.9 µM (active). Also, the activation is 1.49% and -0.838% and 3.86% in assay [12]; 0.789% and 0.878% and -0.644% in assay [4]. Further, the Potency result in assay [8], in assay [3], in assay [10] and in [6] was “inactive” throughout. Besides, the outcome in assay [9] was inactive.

`CCCCCCCCOC(=O)c1ccccc1C(=O)OCCCCCCCC`: the Potency result in assay [1], in assay [8], in assay [3], in assay [5] and in [6] was “inactive” throughout. Further, the activation in assay [2] was 1.9% and -2.06%; in assay [12], -1.07% and -0.62%; in assay [4], -0.0695% and 0.763%. Also, in assay [9], the outcome was inactive.

As for `COCC(C)N(C(=O)CCl)c1c(C)csc1C` (stereo not drawn), the Potency in assay [1] is 15.4 µM (active). Moreover, the activation in assay [2] is -0.528%; in assay [12], -2.83%; in assay [4], -1.87%.

In the case of `O=C1C=CC(=O)C=C1`, the figures for the Potency in assay [1] and in assay [7] were 47.3 µM (active) and 26.6 µM (active), respectively. The activation in assay [12] is -1.25%; in assay [4] it was 1.56%. Further, the Potency entry in assay [8], in [3], in assay [14], in [6] and in assay [16] was “inactive” each time. Besides, the result in [9], in assay [13], in [15], in assay [17] and in assay [18] was inactive.

For `CC(C)Nc1ccc(Nc2ccccc2)cc1`, the Potency in assay [1] was 47.3 µM (active); in [3], 59.6 µM (active). For the same molecule, the max response in assay [19] is -21.1%.

For the molecule `O=c1[nH]c(=O)n(Cl)c(=O)n1Cl`, the Potency result in assay [1] and in assay [6] was “inactive” throughout. Also, in [4], the activation was -2.06%.

Turning to `Oc1cc(Cl)c(Cl)cc1Cl`, the Potency in [1] is 42.2 µM (active); in [8] it was 47.3 µM (active); in assay [3] it was 47.3 µM (active); in assay [5], 23.7 µM (active). In addition, the activation in assay [12] was 1.51% and -0.218%; in assay [4] it was 3.21% and 2.24%. Further, the Potency result in assay [6] and in [7] was “inactive” each time.

As for `O=Cc1ccco1`, the Potency result in [1], in assay [8], in [3], in assay [6] and in assay [7] was “inactive” in each case. For the same molecule, the activation in assay [2] was -1.55%; in assay [12], -0.614%; in assay [4], -0.549%. Further, the molecule was classed as inactive in assay [9].

(Values after PubChem BioAssay (NCATS).)
